# Counter-ions that a name gives are not always drawn. In all, about 1,500 compounds were measured (“Excess HSA synergy score (sum over dose matrix of excess over highest single agent)”: median about 43, lowest 2% from about -900 on). Many of the other results were omitted from the sample, so the lowest values are more common in it than they were.
# Tested on: PEO-1
# Assay: Excess HSA synergy score (sum over dose matrix of excess over highest single agent) (score (summed % response)); higher = less synergy / more antagonism (negative = synergy)
# Settings: 72 h, read-out: viability/apoptosis luminescence (CellTiter-Glo or Caspase3-Glo / not stated per table)
# [1] = matrix design: 6x6, 5-fold dilutions (primary screen)
# [2] = matrix design: 10x10, 9-step dilutions (confirmatory)
Compound,Excess HSA synergy score [1],Excess HSA synergy score [2]
N#Cc1ccc(COC[C@H]2O[C@@H](n3c(NCc4ccc(Cl)c(Cl)c4)nc4c(N)ncnc43)[C@H](O)[C@@H]2O)cc1 + CC[C@H](NC(=O)[C@H](C)NC)C(=O)N1C[C@@H](O)C[C@H]1Cc1c(-c2[nH]c3cc(F)ccc3c2C[C@@H]2C[C@H](O)CN2C(=O)[C@H](CC)NC(=O)[C@H](C)NC)[nH]c2cc(F)ccc12 [Birinapant],-237,
CN1CCCC(n2nc(Cc3ccc(Cl)cc3)c3ccccc3c2=O)CC1 (stereo not drawn) [Azelastine hydrochloride] + CC[C@H](NC(=O)[C@H](C)NC)C(=O)N1C[C@@H](O)C[C@H]1Cc1c(-c2[nH]c3cc(F)ccc3c2C[C@@H]2C[C@H](O)CN2C(=O)[C@H](CC)NC(=O)[C@H](C)NC)[nH]c2cc(F)ccc12 [Birinapant],-156,
CN(C)c1nc(Cc2ccc(NC(=O)c3ccc4ccccc4c3)cc2)nc(Cl)c1CC(=O)O + CC[C@H](NC(=O)[C@H](C)NC)C(=O)N1C[C@@H](O)C[C@H]1Cc1c(-c2[nH]c3cc(F)ccc3c2C[C@@H]2C[C@H](O)CN2C(=O)[C@H](CC)NC(=O)[C@H](C)NC)[nH]c2cc(F)ccc12 [Birinapant],169,
Cc1nc(N)ncc1-c1nc(N2CCOCC2)c2sc(C(C)(C)O)cc2n1 + CC[C@H](NC(=O)[C@H](C)NC)C(=O)N1C[C@@H](O)C[C@H]1Cc1c(-c2[nH]c3cc(F)ccc3c2C[C@@H]2C[C@H](O)CN2C(=O)[C@H](CC)NC(=O)[C@H](C)NC)[nH]c2cc(F)ccc12 [Birinapant],-47.1,
CN(C)/[N+]([O-])=N/Oc1cc(ON[N+](=O)N2CCN(C(=O)c3cc(Cc4n[nH]c(=O)c5ccccc45)ccc3F)CC2)c([N+](=O)[O-])cc1[N+](=O)[O-] + CC[C@H](NC(=O)[C@H](C)NC)C(=O)N1C[C@@H](O)C[C@H]1Cc1c(-c2[nH]c3cc(F)ccc3c2C[C@@H]2C[C@H](O)CN2C(=O)[C@H](CC)NC(=O)[C@H](C)NC)[nH]c2cc(F)ccc12 [Birinapant],162,
COc1ccc(S(=O)(=O)N(C(C)=O)c2ccccc2/C=C/c2cc[n+]([O-])cc2)cc1 + CC[C@H](NC(=O)[C@H](C)NC)C(=O)N1C[C@@H](O)C[C@H]1Cc1c(-c2[nH]c3cc(F)ccc3c2C[C@@H]2C[C@H](O)CN2C(=O)[C@H](CC)NC(=O)[C@H](C)NC)[nH]c2cc(F)ccc12 [Birinapant],-72.6,
CN1C(=O)C[C@@H](C(=O)N[C@@H](Cc2c[nH]cn2)C(=O)N2CCC[C@H]2C(N)=O)NC1=O [Taltirelin] + CC[C@H](NC(=O)[C@H](C)NC)C(=O)N1C[C@@H](O)C[C@H]1Cc1c(-c2[nH]c3cc(F)ccc3c2C[C@@H]2C[C@H](O)CN2C(=O)[C@H](CC)NC(=O)[C@H](C)NC)[nH]c2cc(F)ccc12 [Birinapant],10.4,
CC(C)C[C@@H](C=O)NC(=O)[C@H](CC(C)C)NC(=O)[C@H](CC(C)C)NC(=O)OCc1ccccc1 + CC[C@H](NC(=O)[C@H](C)NC)C(=O)N1C[C@@H](O)C[C@H]1Cc1c(-c2[nH]c3cc(F)ccc3c2C[C@@H]2C[C@H](O)CN2C(=O)[C@H](CC)NC(=O)[C@H](C)NC)[nH]c2cc(F)ccc12 [Birinapant],36.9,
COc1ccc(-c2ccc3c(N4CCOCC4)nc(N4C[C@@H](C)O[C@@H](C)C4)nc3n2)cc1CO + CC[C@H](NC(=O)[C@H](C)NC)C(=O)N1C[C@@H](O)C[C@H]1Cc1c(-c2[nH]c3cc(F)ccc3c2C[C@@H]2C[C@H](O)CN2C(=O)[C@H](CC)NC(=O)[C@H](C)NC)[nH]c2cc(F)ccc12 [Birinapant],-161,
N=C(NCCCCCCNC(=N)NC(=N)Nc1ccc(Cl)cc1)NC(=N)Nc1ccc(Cl)cc1 [Chlorhexidine] + CC[C@H](NC(=O)[C@H](C)NC)C(=O)N1C[C@@H](O)C[C@H]1Cc1c(-c2[nH]c3cc(F)ccc3c2C[C@@H]2C[C@H](O)CN2C(=O)[C@H](CC)NC(=O)[C@H](C)NC)[nH]c2cc(F)ccc12 [Birinapant],-4.24,
Cc1n[nH]c(C)c1Cc1sc2c(c1C(=O)N1C[C@H](O)CO1)c(=O)n(C)c(=O)n2CC(C)C + CC[C@H](NC(=O)[C@H](C)NC)C(=O)N1C[C@@H](O)C[C@H]1Cc1c(-c2[nH]c3cc(F)ccc3c2C[C@@H]2C[C@H](O)CN2C(=O)[C@H](CC)NC(=O)[C@H](C)NC)[nH]c2cc(F)ccc12 [Birinapant],60.3,
COc1ccc(-c2nc(N3CCOCC3)c3sc(CN(C)c4ncc(C(=O)NO)cn4)cc3n2)cn1 + CC[C@H](NC(=O)[C@H](C)NC)C(=O)N1C[C@@H](O)C[C@H]1Cc1c(-c2[nH]c3cc(F)ccc3c2C[C@@H]2C[C@H](O)CN2C(=O)[C@H](CC)NC(=O)[C@H](C)NC)[nH]c2cc(F)ccc12 [Birinapant],-204,-1340
CCOC(=O)N1c2ccc(C(F)(F)F)cc2[C@@H](N(Cc2cc(C(F)(F)F)cc(C(F)(F)F)c2)C(=O)OC)C[C@H]1CC [Torcetrapib] + CC[C@H](NC(=O)[C@H](C)NC)C(=O)N1C[C@@H](O)C[C@H]1Cc1c(-c2[nH]c3cc(F)ccc3c2C[C@@H]2C[C@H](O)CN2C(=O)[C@H](CC)NC(=O)[C@H](C)NC)[nH]c2cc(F)ccc12 [Birinapant],-42.4,
CC(C)(O)c1cc2nc(-c3cnc(N)nc3)nc(N3CCOCC3)c2s1 + CC[C@H](NC(=O)[C@H](C)NC)C(=O)N1C[C@@H](O)C[C@H]1Cc1c(-c2[nH]c3cc(F)ccc3c2C[C@@H]2C[C@H](O)CN2C(=O)[C@H](CC)NC(=O)[C@H](C)NC)[nH]c2cc(F)ccc12 [Birinapant],72.3,
N#CN=C(NCCCCCCOc1ccc(Cl)cc1)Nc1ccncc1 + CC[C@H](NC(=O)[C@H](C)NC)C(=O)N1C[C@@H](O)C[C@H]1Cc1c(-c2[nH]c3cc(F)ccc3c2C[C@@H]2C[C@H](O)CN2C(=O)[C@H](CC)NC(=O)[C@H](C)NC)[nH]c2cc(F)ccc12 [Birinapant],-214,-1410
Nc1nc(=O)c2c([nH]1)NCC(CNc1ccc(C(=O)N[C@@H](CCC(=O)O)C(=O)O)cc1)N2C=O (stereo partly drawn) [Calcium folinate] + CC[C@H](NC(=O)[C@H](C)NC)C(=O)N1C[C@@H](O)C[C@H]1Cc1c(-c2[nH]c3cc(F)ccc3c2C[C@@H]2C[C@H](O)CN2C(=O)[C@H](CC)NC(=O)[C@H](C)NC)[nH]c2cc(F)ccc12 [Birinapant],148,
O=C(c1cc(Cc2n[nH]c(=O)c3ccccc23)ccc1F)N1CCN(C(=O)C2CC2)CC1 [Olaparib] + CC[C@H](NC(=O)[C@H](C)NC)C(=O)N1C[C@@H](O)C[C@H]1Cc1c(-c2[nH]c3cc(F)ccc3c2C[C@@H]2C[C@H](O)CN2C(=O)[C@H](CC)NC(=O)[C@H](C)NC)[nH]c2cc(F)ccc12 [Birinapant],-98.9,-1730
O=C(NC1CC1)c1cccc(-c2ccc3c(NC(=O)C4CC4)n[nH]c3c2)c1 + CC[C@H](NC(=O)[C@H](C)NC)C(=O)N1C[C@@H](O)C[C@H]1Cc1c(-c2[nH]c3cc(F)ccc3c2C[C@@H]2C[C@H](O)CN2C(=O)[C@H](CC)NC(=O)[C@H](C)NC)[nH]c2cc(F)ccc12 [Birinapant],81.8,
C/C(=N\NC(=S)N1CCC1)c1ccccn1 + CC[C@H](NC(=O)[C@H](C)NC)C(=O)N1C[C@@H](O)C[C@H]1Cc1c(-c2[nH]c3cc(F)ccc3c2C[C@@H]2C[C@H](O)CN2C(=O)[C@H](CC)NC(=O)[C@H](C)NC)[nH]c2cc(F)ccc12 [Birinapant],-323,-1630
